Measurements as given in the supplement of paper PMC12645437, “Orthogonal IMiD-Degron Pairs Induce Selective Protein Degradation in Cells” (ACS Chemical Biology, 2025).
The full ranking holds about 8,300 sequences; the median of “log2 fold change of degron read counts, EGFP-low vs EGFP+ sorted cells (limma voom), compound-induced degradation” is about -1.1, and the highest 2% start at about 3.2. This is one part of a sample in which the highest values are shown more often than they occur.

T1: CRBN, Q96SW2
T1 chain: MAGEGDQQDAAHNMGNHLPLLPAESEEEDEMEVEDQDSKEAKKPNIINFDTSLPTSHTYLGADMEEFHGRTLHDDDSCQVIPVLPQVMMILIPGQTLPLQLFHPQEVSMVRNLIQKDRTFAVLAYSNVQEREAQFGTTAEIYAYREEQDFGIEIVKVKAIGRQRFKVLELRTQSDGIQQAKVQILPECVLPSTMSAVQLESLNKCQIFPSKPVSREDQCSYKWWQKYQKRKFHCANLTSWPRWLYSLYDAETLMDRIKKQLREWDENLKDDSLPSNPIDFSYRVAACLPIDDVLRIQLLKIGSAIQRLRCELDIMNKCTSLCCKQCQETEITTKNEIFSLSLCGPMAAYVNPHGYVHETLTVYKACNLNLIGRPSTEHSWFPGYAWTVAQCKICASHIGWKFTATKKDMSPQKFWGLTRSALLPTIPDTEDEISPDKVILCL


Biological target: T1, CRBN, Q96SW2
Experiment: log2 fold change of degron read counts, EGFP-low vs EGFP+ sorted cells (limma voom), compound-induced degradation; higher = more compound-induced degradation of the degron-EGFP fusion; degrons are variants of IKZF1/3 zinc finger 2; compound dose not given here
Conditions: Jurkat, 18 h
[1] = compound: compound 19 (5-tert-butyl-thalidomide)
[2] = compound: compound 22 (5-morpholino-thalidomide)
[3] = compound: compound 33 (diphenyl IMiD analogue)
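Also: pooled lentiviral library of zinc finger degron-EGFP fusions in mCherry-positive Jurkat cells, FACS-sorted after compound exposure, with degron abundance counted by next-generation sequencing.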

| Sequence | log2 fold change of degron read counts [1] | log2 fold change of degron read counts [2] | log2 fold change of degron read counts [3] | log2 fold change of degron read counts (compound: thalidomide) |
| --- | --- | --- | --- | --- |
| FFCNVCGASFTQKGNLLRHIKL [46F_47F_49N_50V_52G_53A_54S_55F_67L_, Q9UKT9] | 0.714 | 1.8 | 0.537 | -0.573 |
| FWCNVCGATFTQKGNLLRHIKL [46F_47W_49N_50V_52G_53A_54T_55F_67L_, Q9UKT9] | -0.873 | 1.95 | 0.03 | -1.73 |
| FVCEICGHWFTQKGNLLRHIKL [46F_47V_49E_50I_52G_53H_54W_55F_67L_, Q9UKT9] | -4.05 | -5.4 | -3.27 | -3.37 |
| FCCNVCGAIFTQKGNLLRHIKL [46F_47C_49N_50V_52G_53A_54I_55F_67L_, Q9UKT9] | -0.872 | -0.605 | 1.29 | -0.21 |
| FRCDVCGAKFTQKGNLLRHIKL [46F_47R_49D_50V_52G_53A_54K_55F_67L_, Q9UKT9] | -1.66 | -1.94 | -0.967 | -0.732 |
| FFCEICGHQFTQKGNLLRHIKL [46F_47F_49E_50I_52G_53H_54Q_55F_67L_, Q9UKT9] | -2.47 | -1.41 | -2.03 | -3.11 |
| FCCPVCGAYFTQKGNLLRHIKL [46F_47C_49P_50V_52G_53A_54Y_55F_67L_, Q9UKT9] | 0.773 | 0.428 | 1.38 | 0.899 |
| LICEICGFSCTQKGNLLRHIKL [46L_47I_49E_50I_52G_53F_54S_55C_67L_, Q9UKT9] | 1.33 | 3.02 | 2.39 | 3.24 |
| LMCEICGFSCTQKGNLLRHIKL [46L_47M_49E_50I_52G_53F_54S_55C_67L_, Q9UKT9] | 1.25 | 2.14 | 2.59 | 2.36 |
| LCCEICGFSCTQKGNLLRHIKL [46L_47C_49E_50I_52G_53F_54S_55C_67L_, Q9UKT9] | 2.55 | 2.37 | 1.93 | 2.56 |
| LKCEICGFSCTQKGNLLRHIKL [46L_47K_49E_50I_52G_53F_54S_55C_67L_, Q9UKT9] | 1.07 | -1.26 | -1.41 | 0.762 |
| LFCEICGFSCTQKGNLLRHIKL [46L_47F_49E_50I_52G_53F_54S_55C_67L_, Q9UKT9] | 3.66 | 3.51 | 2.53 | 2.79 |
| LYCEICGFSCTQKGNLLRHIKL [46L_47Y_49E_50I_52G_53F_54S_55C_67L_, Q9UKT9] | 3.63 | 3.7 | 3.1 | 2.45 |
| LTCEICGFSCTQKGNLLRHIKL [46L_47T_49E_50I_52G_53F_54S_55C_67L_, Q9UKT9] | 2.45 | 3.22 | 2.39 | 3.2 |
| FWCEICGHWFTQKGNLLRHIKL [46F_47W_49E_50I_52G_53H_54W_55F_67L_, Q9UKT9] | -1.25 | -1.77 | -1.42 | -1.28 |
| FVCEICGAWFTQKGNLLRHIKL [46F_47V_49E_50I_52G_53A_54W_55F_67L_, Q9UKT9] | -1.2 | -0.828 | 0.741 | 0.583 |
| FSCNICGASFTQKGNLLRHIKL [46F_47S_49N_50I_52G_53A_54S_55F_67L_, Q9UKT9] | 1.66 | 1.77 | 1.15 | 0.544 |
| FCCPQCGAMFTQKGNLLRHIKL [46F_47C_49P_50Q_52G_53A_54M_55F_67L_, Q9UKT9] | -1.18 | -1.69 | 0.335 | -0.935 |
| LYCNQCGFVCTQKGNLLRHIKL [46L_47Y_49N_50Q_52G_53F_54V_55C_67L_, Q9UKT9] | -0.977 | -0.96 | -1.36 | -1.76 |
| FHCNQCGAVFTQKGNLLRHIKL [46F_47H_49N_50Q_52G_53A_54V_55F_67L_, Q9UKT9] | -1.89 | -2.19 | -1.71 | -2 |
| FDCNVCGATFTQKGNLLRHIKL [46F_47D_49N_50V_52G_53A_54T_55F_67L_, Q9UKT9] | -1.91 | -2.32 | -1.24 | -1.1 |
| FECPICGHYFTQKGNLLRHIKL [46F_47E_49P_50I_52G_53H_54Y_55F_67L_, Q9UKT9] | -2.41 | -2.69 | -1.81 | -1.2 |
| FECDVCGAWFTQKGNLLRHIKL [46F_47E_49D_50V_52G_53A_54W_55F_67L_, Q9UKT9] | -3.45 | -3.71 | -2.2 | -2.52 |
| FRCNICGAAFTQKGNLLRHIKL [46F_47R_49N_50I_52G_53A_54A_55F_67L_, Q9UKT9] | 1.09 | 1.5 | 1.96 | 1.32 |
| FQCNICGAAFTQKGNLLRHIKL [46F_47Q_49N_50I_52G_53A_54A_55F_67L_, Q9UKT9] | 1.01 | 2.28 | 1.53 | 3.39 |
| FYCNICGAAFTQKGNLLRHIKL [46F_47Y_49N_50I_52G_53A_54A_55F_67L_, Q9UKT9] | 2.66 | 2.97 | 1.81 | -0.259 |
| FACNICGAAFTQKGNLLRHIKL [46F_47A_49N_50I_52G_53A_54A_55F_67L_, Q9UKT9] | 2.77 | 2.64 | 0.592 | 0.334 |
| FWCNICGAAFTQKGNLLRHIKL [46F_47W_49N_50I_52G_53A_54A_55F_67L_, Q9UKT9] | 2.29 | 3.32 | 1.66 | 0.348 |
| FECNICGAAFTQKGNLLRHIKL [46F_47E_49N_50I_52G_53A_54A_55F_67L_, Q9UKT9] | 0.374 | -0.891 | 1.05 | 2.1 |
